Data on 62 compounds can be found in PubChem BioAssay AID1578 (Sanford-Burnham Center for Chemical Genomics, 2009).

One may read the inhibition as the change of the read-out against control, counted positive when it falls.

The structures appear in SMILES notation. About 3,000 (1%) of roughly 290,000 compounds were called active. The full list was thinned out, with actives kept by preference. A number with no mark means an inactive call. No stated cut-off is given here; in the data, active means inhibition mostly above about 36% (no sharp cut-off); inactive means mostly below about 34%.

The assay is described as follows: inhibition of NOD1-driven NF-kB reporter – cell-based, luminescence, uHTS, primary screen (AID 1578).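 Further: HEK-293T reporter cells stimulated with the NOD1 agonist gamma-tri-DAP.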 Conditions: NOD1-driven NF-kB luciferase reporter cells, at 4 µM, stronger effect = higher value. A general note: A reporter such as luciferase makes a cellular process visible.
As for `CN(Cc1ccccc1)C(=O)c1ccccc1NC(=O)c1ccco1`, the inhibition is 54.5% (active).

Take `COc1ccc(N2CCN(S(=O)(=O)c3ccc4c(c3)NC(=O)C(C)C(=O)N4)CC2)cc1` (configuration not stated): the inhibition was -0.5%.

As for `COc1ccc(-c2csc(-c3[nH]cnc3N)n2)cc1`, the inhibition was -36.1%.

With `COc1ccc2[nH]c(=O)c(CN(CC3CCCO3)C(=S)Nc3ccc(C)cc3)cc2c1` (configuration not stated), the inhibition is -18.3%.

In the case of `COc1ccc(C2=NN(c3ccccc3)C(c3cccs3)C2)cc1` (configuration not stated), the inhibition is 46.8% (active).

With `CSc1ccc(S(=O)(=O)N2CCC(C(=O)NCCN3CCOCC3)CC2)cc1`, the inhibition is -17.3%.

With `O=C(Cc1ccc(F)cc1)OCN1C(=O)c2ccccc2C1=O`, the inhibition was 49.7% (active).

`CCCn1c(C)nc2cc(Cl)c(N3CCN(c4nc(-c5ccc(C)cc5)cs4)CC3)cc21`: the inhibition is 23.3%.

On to `O=C(NNS(=O)(=O)c1ccccc1)C1CC(c2cccnc2)=NO1` (configuration not stated), for which the inhibition was -32.5%.

In the case of `CNc1ccccc1C(C)(C)c1cc(-c2cccc([N+](=O)[O-])c2)no1`, the inhibition is -54.1%.

On to `O=C(N/N=C/c1ccc(-c2cccc(C(F)(F)F)c2)o1)c1ccccc1Br`, for which the inhibition was 13.2%.

Regarding `O=C(NCc1cccnc1)C1CCCN(S(=O)(=O)c2ccccc2)C1` (configuration not stated), the inhibition was -13.3%.

For the compound `O=C(N/C(=C\c1cccs1)C(=O)N1CCOCC1)c1ccco1`, the inhibition was -12.2%.

Regarding `COc1ccc(NC(=O)CSc2[nH]c(=O)cc(C)c2C#N)cc1OC`, the inhibition was -23.7%.

Take `O=C(N/N=C(\CC(=O)c1cccs1)C(F)(F)F)c1ccncc1`: the inhibition is -3.7%.

For `O=C(Cn1c(=O)oc2cc(S(=O)(=O)N3CCCC3)ccc21)Nc1cccc(C(F)(F)F)c1`, the inhibition is 58% (active).

With `COc1cccc2sc(Nc3nnc(-c4ccc(F)cc4)o3)nc12`, the inhibition is -29.8%.

In the case of `COC(=O)CCc1ccc(O)cc1`, the inhibition was -24%.

Turning to `Cc1nc2sc(-c3ccccc3)cc2c(=O)n1N`, the inhibition is 29.8% (active).

As to `CCOc1cc(C2NC(=O)NC(c3ccccc3)=C2C(C)=O)ccc1OCC(N)=O` (configuration not stated), the inhibition is 14.5%.

Regarding `Cc1[nH]n(-c2ccc(Br)cc2)c(=O)c1/C=N/NC(=O)c1ccccc1`, the inhibition was 69%.

Turning to `CC(=O)c1ccccc1NC(=O)COC(=O)/C(=C/c1ccccc1)n1nnnc1C`, the inhibition was -8%.

On to `CCNc1oc(/C=C/c2ccc(OCC)cc2)nc1C#N`, for which the inhibition was 64.9% (active).

In the case of `Cc1ccc(C(=O)c2no[n+]([O-])c2C(=O)c2ccc(C)cc2)cc1`, the inhibition is 18%.

With `O=C(NCC1CCCO1)c1cc2c([nH]c3ccccc32)c(-c2cccc(Br)c2)n1` (configuration not stated), the inhibition is 33.6%.

With `N#C/C(=C\C=C\c1ccccc1)C(=O)NCc1ccco1`, the inhibition was 19.2%.

In the case of `Nc1nc(CSCc2ccccc2)nc(N2CCOCC2)n1`, the inhibition was 2%.

In the case of `Cc1[nH][nH]c(=O)c1C(c1c(C)[nH][nH]c1=O)c1cn(Cc2ccc(Cl)c(Cl)c2)c2ccccc12`, the inhibition is -18.9%.

For the compound `CC1CC(C)CN(Cc2nc(N)nc(Nc3ccc4ccccc4c3)n2)C1` (configuration not stated), the inhibition was -11.4%.

For the compound `O=C(CN1CCN(Cc2ccccc2)CC1)Nc1ccc([N+](=O)[O-])cc1C(=O)Nc1ccccc1F`, the inhibition is -2.7%.

As for `Cc1cc(CN(C)C(=O)c2cc(COc3ccc4ncccc4c3)on2)on1`, the inhibition is 13.2%.

In the case of `CCOC(=O)c1nc2sc(C)c(C)c2c(=O)[nH]1`, the inhibition is 4.3%.

Consider `CC[n+]1c(/C=C/c2ccc(OC)c(OC)c2)ccc2ccccc21`, for which the inhibition was -81.5%.

`O=C(NNC(=S)Nc1ccc(Cl)c(Cl)c1)c1cccc([N+](=O)[O-])c1`: the inhibition was -11.1%.

Turning to `CC1(C)Oc2nc3ccccc3n2/C1=C\C#N`, the inhibition was 42% (active).

With `O=C(CSc1nccn1Cc1ccccc1)NC1CCCC1`, the inhibition was 12.2%.

With `O=C(NC1CC2CCC(C1)N2Cc1ccco1)c1ccccc1` (configuration not stated), the inhibition is -29.6%.

For the compound `O=C(NCc1ccccc1)C(=O)Nc1cccc(C(=O)O)c1`, the inhibition is 39.8% (active).

Regarding `COc1cc(/C=C2\CC/C(=C\c3cc(OC)c(OC)c(OC)c3)C2=O)cc(OC)c1OC`, the inhibition was 23%.

With `Nc1[nH]n2c(=O)cc(-c3ccccc3)nc2c1N=Nc1ccc(S(N)(=O)=O)cc1`, the inhibition was -26%.

Regarding `Cn1nnnc1SCCNCc1ccccc1OCc1ccccc1Cl`, the inhibition is -12.2%.

On to `Cc1ccc(-c2ccc(/C=C(\C#N)C(N)=S)n2C)cc1`, for which the inhibition was -19.8%.

For the compound `O=C1/C(=C/c2cccc([N+](=O)[O-])c2)CSc2ccc(Cl)cc21`, the inhibition was -12%.

As to `O=C(N/N=C/c1ccc(OC(=O)c2ccccc2)cc1)c1cccnc1`, the inhibition was -4.5%.

As for `COc1cccc(OC)c1-c1nn(-c2ncc(C(F)(F)F)cc2Cl)c(=O)o1`, the inhibition was -7.3%.

On to `Cc1cccc(/C=C/C(=O)c2ccc(NC3=NCCCS3)cc2)c1`, for which the inhibition is 32.1%.

On to `COc1cc(/C=N/Nc2ccccn2)cc(OC)c1O`, for which the inhibition is 46.4% (active).

On to `CCOc1ccc(C(=O)NCC(=O)OCC(=O)N2C(C)CCCC2C)cc1` (configuration not stated), for which the inhibition is -9.2%.

As for `COc1cccc(-n2c([S-])c(C(=O)Nc3ccc(C(F)(F)F)cc3)[n+]3ccccc23)c1`, the inhibition was -8.9%.

`Cc1cc(=O)oc(C)c1C(=O)NNC(=O)C1(C)CC1Br` (configuration not stated): the inhibition was -8.9%.

On to `c1coc(CNc2nc(-c3ccncc3)cs2)c1`, for which the inhibition was -35.7%.

As to `COc1ccc(N2CCN(C(=O)c3ccc(CNS(=O)(=O)c4cc(C)ccc4C)cc3)CC2)cc1`, the inhibition was -18.8%.

In the case of `CCCc1n[nH]c2c1C(=O)C(C(=O)OC)C(C)(C)C2` (configuration not stated), the inhibition was 11.5%.

On to `COCCCN=C1NN=C(c2cc(C)n(Cc3ccccc3Cl)c2C)CS1`, for which the inhibition is -46.7%.

As to `CC(C)C(=O)NC(NC1CCS(=O)(=O)C1)C(Cl)(Cl)Cl` (configuration not stated), the inhibition is -26.8%.

`COc1ccc(CC(=O)Nc2ncc([N+](=O)[O-])s2)cc1OC`: the inhibition is -65%.

In the case of `COC(=O)c1ccc(Cl)c(NC(=O)c2ccc(-c3ccccc3)cc2)c1`, the inhibition was 6%.

On to `CCCCOCCCNC(=O)C1c2ccccc2Oc2ccccc21`, for which the inhibition was -0.9%.

With `COc1ccc(OCCC(=O)OCC(=O)NC(=O)NC(C)(C)C)cc1`, the inhibition is 7%.

As for `O=C(Nc1cccc2[nH]ncc12)c1ccc(F)cc1`, the inhibition is -0.2%.

With `O=c1c2ccccc2cnn1-c1ccc(Cl)nn1`, the inhibition is -19%.

As for `COC(=O)c1sc(=S)n(Cc2ccccc2)c1C`, the inhibition is 5%.
